# Screening data from PubChem BioAssay.
# This excerpt belongs to a sample that is enriched for hits.
# KDM5B inhibitor: inhibitors of human KDM5B histone demethylase | Q9UGL1 | KDM5B demethylase, FDH-coupled NADH fluorescence (FDH is formaldehyde dehydrogenase) | Potency, µM (top dose mostly 57.7 µM), actives largely listed as inhibitors | actives 2.6% (n = 220,000) | AID 1347165; active = well fitted inhibition curve with a large enough effect; also: 0% is about no effect; nearly all actives have a fitted effect of over 70% in size
# Target sequence (Q9UGL1 whole entry, looked up): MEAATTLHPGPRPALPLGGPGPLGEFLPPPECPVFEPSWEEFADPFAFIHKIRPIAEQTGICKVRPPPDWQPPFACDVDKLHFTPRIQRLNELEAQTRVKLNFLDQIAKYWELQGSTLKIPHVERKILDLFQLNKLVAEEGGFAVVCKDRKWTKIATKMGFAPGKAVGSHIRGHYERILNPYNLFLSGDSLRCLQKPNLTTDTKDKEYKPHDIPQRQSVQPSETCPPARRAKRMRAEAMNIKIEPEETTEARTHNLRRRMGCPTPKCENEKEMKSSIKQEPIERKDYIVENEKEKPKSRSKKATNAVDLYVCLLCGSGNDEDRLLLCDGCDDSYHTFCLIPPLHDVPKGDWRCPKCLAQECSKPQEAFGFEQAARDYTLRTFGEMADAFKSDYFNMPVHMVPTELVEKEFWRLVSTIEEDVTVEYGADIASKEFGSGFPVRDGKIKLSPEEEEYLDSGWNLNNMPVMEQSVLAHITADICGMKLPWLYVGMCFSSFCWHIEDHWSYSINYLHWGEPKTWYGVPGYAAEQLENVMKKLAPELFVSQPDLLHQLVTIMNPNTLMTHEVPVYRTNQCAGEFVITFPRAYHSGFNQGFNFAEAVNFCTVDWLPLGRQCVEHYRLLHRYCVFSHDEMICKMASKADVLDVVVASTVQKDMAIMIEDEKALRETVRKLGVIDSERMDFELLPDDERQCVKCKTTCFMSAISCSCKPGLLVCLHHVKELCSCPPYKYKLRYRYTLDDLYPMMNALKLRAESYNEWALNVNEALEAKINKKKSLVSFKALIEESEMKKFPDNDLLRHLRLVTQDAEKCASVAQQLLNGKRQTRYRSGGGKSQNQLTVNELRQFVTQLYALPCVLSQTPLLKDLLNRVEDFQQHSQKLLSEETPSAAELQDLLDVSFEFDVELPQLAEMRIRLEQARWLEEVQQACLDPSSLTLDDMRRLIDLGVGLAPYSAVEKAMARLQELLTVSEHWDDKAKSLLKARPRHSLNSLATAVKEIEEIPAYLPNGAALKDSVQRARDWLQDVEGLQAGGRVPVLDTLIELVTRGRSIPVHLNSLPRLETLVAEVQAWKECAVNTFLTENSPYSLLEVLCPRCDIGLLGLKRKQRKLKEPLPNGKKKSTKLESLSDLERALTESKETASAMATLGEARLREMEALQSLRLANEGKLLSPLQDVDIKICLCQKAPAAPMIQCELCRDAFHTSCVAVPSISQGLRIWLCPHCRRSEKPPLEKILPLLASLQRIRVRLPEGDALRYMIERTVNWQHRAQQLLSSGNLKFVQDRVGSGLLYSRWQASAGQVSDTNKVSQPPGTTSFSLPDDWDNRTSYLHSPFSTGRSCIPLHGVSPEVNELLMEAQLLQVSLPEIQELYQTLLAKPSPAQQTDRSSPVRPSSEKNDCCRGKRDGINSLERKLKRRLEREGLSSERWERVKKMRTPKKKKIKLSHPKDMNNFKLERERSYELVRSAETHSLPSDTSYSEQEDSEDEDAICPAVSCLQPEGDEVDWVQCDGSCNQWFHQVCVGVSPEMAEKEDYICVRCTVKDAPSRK
#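 Measured: NADH fluorescence change, 30 min, RT. System: KDM5BΔAP 200 nM final, H3K4me3 peptide, α-KG, Fe(II), ascorbate, NAD⁺ plus FDH, pH 7.5 HEPES. Compounds: titrated, 10 min pre-incubation with enzyme.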
# Active calls of the source: *; i = inactive. Potency is read from the fitted curve at half-maximal effect.
SMILES,KDM5B inhibitor
Cc1ccccc1N1Cc2c(NCCCc3ccccc3)ncnc2N(C)CC1=O,i
COc1ccc(Cl)cc1-c1ccc2c(c1)C(=O)N1CCN(C(=O)c3ccc(N(C)C)cc3)C[C@@H]1C(=O)N2,32µM*
COc1ccccc1-c1nc(C(=O)NCc2ccc(F)cc2)n2ccccc12,79µM*
Cc1ccc(NC(=O)CSCc2cc(C)no2)cc1,i
O=C1CC2(CCN(Cc3ccc(F)cc3)CC2)Oc2ccccc21,28µM*
c1ccc(CN2CCNc3cc(-c4cccnc4)ncc3C2)cc1,32µM*
COc1ccccc1C(=O)NCc1nnc2cc(-c3nc(C)no3)ccn12,10µM*
O=c1[nH]c(=O)n(-c2ccccc2)c2c1C(C(F)(F)F)(C(F)(F)F)N=C(c1ccncc1)N2,i
CN1CC(=O)N(C2CCCNCC2)Cc2c1ncnc2N1CCNC(=O)C1 (centres undefined),i
CCc1nc(CN(CC)Cc2cccs2)cs1,i
O=C(NCCc1nc(-c2cccnc2)no1)C1NCCc2[nH]cnc21 (centres undefined),i
COc1ccc(C(C)=O)c(OCc2cc(Br)ccc2OC)c1,i
O=C(CCCOC(=O)c1cc(Cl)ccc1Cl)c1ccc(Br)cc1,i
O=C(Cc1ccccc1Cl)NCc1nnc2cc(-c3nc(C4CC4)no3)ccn12,16µM*
Cc1ccc(C)c(-c2ccc3ccccc3n2)c1,i
COC(=O)c1cccc(NC(=O)CSc2nc(=O)[nH]nc2C)c1,i
CCOC(=O)c1nc2ccccc2nc1NCc1ccccc1OC,i
Cn1cc(C(=O)CN2C(=O)COc3ccc(Cl)cc32)c2ccccc21,i
CC(C)C(=O)N(C)Cc1cc(=O)[nH]c2ccccc12,i
COc1ccccc1NC(=O)c1ccc2ccccc2n1,i
CC(C)NC(=O)c1cc(-c2ccc(Cl)c(Cl)c2)on1,i
Cc1cc(C(=O)CN2CCN(CC(=O)Nc3cccc(F)c3)CC2)c(C)n1CCc1cccs1,i
Cc1nc2cc(-c3ccccc3)ccc2s1,i
O=Cc1ccc(-c2cncc(C(=O)O)c2)cc1,100µM*
O=C(NCC1CC1)c1nc2c(o1)CCN(Cc1cccc(F)c1)CC2,i
SMILES,KDM5B inhibitor
COc1ccc(OCCSC2=NCC(C)(C)CN2)cc1,i
C[S+](=O)([O-])c1ccc(-c2nc(C(=O)NCc3ccc(F)cc3)n3ccccc23)cc1,89µM*
CN(C)CCNC(=O)c1nc(-c2ccccc2)cc2[nH]ccc12,i
Cc1ccc(-c2nnc3ccc(NCc4cccc(F)c4)nn23)nc1,i
Cc1nn(-c2ncccn2)c2c1C(c1ccccc1OCCc1ccccc1)CC(=O)N2 (centres undefined),i
CS(=O)(=O)CC(O)c1cc2n(n1)CCN(Cc1ccc(Cl)s1)C2 (centres undefined),i
CC1(C(=O)NC2CCC2)CN(Cc2ccccc2)Cc2ccc(N3CCOCC3)nc21 (centres undefined),35µM*
COc1ccc(-c2nn(-c3ccccc3)cc2CN2CCCC(C)(O)C2)c(F)c1 (centres undefined),i
O=C(NC(C1CC1)C1CC1)c1cc(F)c(Cl)cc1Cl,i
COC(=O)c1cc(NC(=O)c2nc3ccccc3nc2N2CCCCC2)cc(C(=O)OC)c1,i
COC(=O)CNC(=O)c1cccc(C)c1,i
C#Cc1cccc(NCC(=O)N2CCCCCCC2)c1,i
Cc1ccc(CN(C)CC(=O)NC(=O)NCc2ccco2)cc1,i
FC(F)(F)c1c(C(F)(F)C(F)(F)F)nc2ccccc2c1Nc1ccccc1,i
O=C(c1ccc2c(c1)OCO2)N1C[C@@H](CO)[C@H](c2nc(C3CC3)no2)C1,i
COCc1ccccc1C(=O)NCCC(C)C,i
CC12CC3(C)CC(N)(C1)CC(C(=O)O)(C2)C3,i
Cc1ccccc1C(=O)NC(NC(=O)c1ccccc1C)c1ccc(Cl)cc1,i
COCCNC(=O)C1(C)CN(C)Cc2ccc(Nc3ccccc3)nc21 (centres undefined),i
Cc1ccc(N(CC(=O)NCc2ccncc2)S(=O)(=O)c2ccc(Cl)cc2)cc1C,i
Oc1ccc(-c2nc(C3CC3)nc3c2CCN(CC2CCCCC2)CC3)cc1,i
CC(C)c1nccn1CCCNC(=O)c1ccc(NC2CCC(O)CC2)nc1 (centres undefined),28µM*
CCc1nc2c(c(-c3ccc(Cl)cc3)n1)CCN(Cc1cccn1C)CC2,i
O=C1NCCCCC1NC(=O)C1CCCO1 (centres undefined),i
N#Cc1cccc(C(=O)N2CCNc3cnc(Nc4cccc(F)c4)nc3C2)c1,i
SMILES,KDM5B inhibitor
Cc1ccnc(-n2c(SCC(=O)N3CCCC3=O)nc3ccccc3c2=O)c1,i
CC(C)n1nc(OC(C)(C)C(=O)NCCc2ccccn2)c2cc(CN3CCOCC3)ccc21,28µM*
O=C1COc2ccc(-c3ccncc3)nc2CN1Cc1ccc(F)cc1,25µM*
COc1ccc(CNC(=O)c2ccc3c(=O)n(-c4cc(OC)ccc4OC)cnc3c2)cc1,i
COc1ccc(C(=O)N2CC[C@@H](CC(=O)O)[C@@H](CCN3CCCCC3)C2)cc1,i
Cn1c(-c2ccccc2)ccc1-c1ccccc1,i
Cc1cccc(OCCc2noc(C3CN(C(=O)NCC4CCCO4)C3)n2)c1 (centres undefined),i
O=C(NC1CCCC1)C1(c2ccc(F)cc2)CCCC1,i
CN(C)c1cccc(C(=O)NNC(=O)c2ccc(Cl)cc2)c1,i
CCc1ccc(OCc2nnc(SCc3c(F)cccc3Cl)n2CC(C)C)cc1,i
COc1ccccc1NC(=O)N1CCc2cc(OC)c(OC)cc2C1CNC(=O)c1ccccc1 (centres undefined),i
Cc1ccc(C(=O)C(C)OC(=O)c2ccc(S(=O)(=O)N(C)C)cc2)cc1 (centres undefined),i
CC(C)C(NCc1ccccc1)C(=O)O (centres undefined),i
CN(C)CCNC(=O)c1nc2nc(-c3ccccc3)c(-c3cccc(CO)c3)cc2n1C,10µM*
O=C(COc1ccccc1C(=O)Nc1ccccc1)NC1CCCC1,i
CCOc1ccc(CN(CCOC)Cc2cc(=O)n3ccc(C)cc3n2)cc1,i
COc1cc(C(=O)N2CCN(c3nccs3)CC2)cc(Cl)c1OC(C)C,i
COCCCn1c(C)cc(C(=O)N2CCCC(CO)CCNC(=O)CC2)c1C (centres undefined),i
COCCNc1ncc(-c2ccccc2)c2c1OCC2,40µM*
CCOC(=O)C1(Cc2ccc(Cl)cc2)CCN(C(=O)CC2=CCCCC2)CC1,i
CN(CC(=O)Nc1cccc(F)c1)CC(=O)Nc1cccc2ccccc12,i
CCOC(=O)C1=C(N)Oc2c(oc(CO)cc2=O)C1c1cc(Cl)ccc1Cl (centres undefined),i
COc1ccc(S(=O)(=O)N2CCC3(CC2)CC(N(C)Cc2ccccc2)CCO3)cc1 (centres undefined),i
